# PMC7862700, “An all-to-all approach to the identification of sequence-specific readers for epigenetic DNA modifications on cytosine”
# What was measured:
# Assay in all cases: DAPPL (digital affinity profiling via proximity ligation, sequencing); 10 mM Tris-HCl pH 7.5, 50 mM NaCl, 1 mM DTT, 4% glycerol, room temperature, 30 min; GST-TFs on glutathione beads, 16-mer random dsDNA library, 0.1% formaldehyde crosslink after washing; high values mean tight binding
# [1] = target: T1, FLI1 (Homo sapiens, UniProt Q01543 1-452); details: protein: recombinant; tags: N-terminal GST; dsDNA, one strand shown
# T1 sequence: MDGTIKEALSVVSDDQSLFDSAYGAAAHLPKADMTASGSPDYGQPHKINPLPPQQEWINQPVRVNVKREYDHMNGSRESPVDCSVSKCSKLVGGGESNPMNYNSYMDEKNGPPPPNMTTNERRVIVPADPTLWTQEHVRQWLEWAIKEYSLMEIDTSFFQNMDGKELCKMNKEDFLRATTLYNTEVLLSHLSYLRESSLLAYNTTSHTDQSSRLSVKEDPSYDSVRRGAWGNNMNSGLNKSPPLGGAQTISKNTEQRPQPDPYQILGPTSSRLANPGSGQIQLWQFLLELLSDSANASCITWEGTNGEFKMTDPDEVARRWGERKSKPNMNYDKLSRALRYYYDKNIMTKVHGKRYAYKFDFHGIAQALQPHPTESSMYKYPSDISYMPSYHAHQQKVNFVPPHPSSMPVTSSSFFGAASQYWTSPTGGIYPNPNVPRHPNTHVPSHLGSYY
# Procedure, shortened: (§1)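 Human transcription factors fused to GST were expressed in yeast, captured on glutathione beads, given DNA barcodes and pooled with a GST-only negative control. Pools were incubated with 200 nmole of a 16-mer random double-stranded DNA library in Tris/NaCl/DTT/glycerol buffer at room temperature for 30 min. They were then washed, crosslinked with 0.1% formaldehyde, proximity-ligated (BsaI/T4 ligase, 1 h, 37 °C), PCR-amplified and sequenced on an Illumina NextSeq500. Binding signal is each 6-mer's read frequency for a factor divided by its frequency for the GST control.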
# [2] = target: T2, ELK1 (Homo sapiens, UniProt P19419 1-428); details: protein: recombinant; tags: N-terminal GST; dsDNA, one strand shown
# T2 sequence: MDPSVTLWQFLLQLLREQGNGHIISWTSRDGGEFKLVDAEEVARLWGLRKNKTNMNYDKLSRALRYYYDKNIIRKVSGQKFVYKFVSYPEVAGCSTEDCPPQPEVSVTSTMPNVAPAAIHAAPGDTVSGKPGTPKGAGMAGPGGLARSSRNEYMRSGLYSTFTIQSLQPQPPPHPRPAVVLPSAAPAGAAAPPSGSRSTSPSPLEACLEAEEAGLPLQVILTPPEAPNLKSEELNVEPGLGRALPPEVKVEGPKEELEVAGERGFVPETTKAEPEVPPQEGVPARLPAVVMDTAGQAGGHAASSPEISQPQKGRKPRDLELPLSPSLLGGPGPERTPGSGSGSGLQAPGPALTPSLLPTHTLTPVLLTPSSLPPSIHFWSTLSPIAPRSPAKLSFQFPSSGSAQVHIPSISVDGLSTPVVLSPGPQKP
# Procedure, shortened: as §1
# [3] = target: T3, GABPA (Homo sapiens, UniProt Q06546 1-454); details: protein: recombinant; tags: N-terminal GST; dsDNA, one strand shown
# T3 sequence: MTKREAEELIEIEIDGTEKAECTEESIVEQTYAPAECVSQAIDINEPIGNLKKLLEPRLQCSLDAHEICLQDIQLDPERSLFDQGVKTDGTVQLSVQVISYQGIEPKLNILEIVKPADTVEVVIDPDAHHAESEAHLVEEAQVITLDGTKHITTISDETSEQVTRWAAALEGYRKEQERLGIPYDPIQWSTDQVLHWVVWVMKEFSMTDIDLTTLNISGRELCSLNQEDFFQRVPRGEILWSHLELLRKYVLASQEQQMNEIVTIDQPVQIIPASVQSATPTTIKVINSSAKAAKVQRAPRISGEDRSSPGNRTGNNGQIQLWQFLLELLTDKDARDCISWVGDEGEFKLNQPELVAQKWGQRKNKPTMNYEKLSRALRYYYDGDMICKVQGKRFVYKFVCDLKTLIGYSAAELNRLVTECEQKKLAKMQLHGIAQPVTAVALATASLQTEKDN
# Procedure, shortened: as §1
# [4] = target: T4, ERG (Homo sapiens, UniProt P11308 1-479); details: protein: recombinant; tags: N-terminal GST; dsDNA, one strand shown
# T4 sequence: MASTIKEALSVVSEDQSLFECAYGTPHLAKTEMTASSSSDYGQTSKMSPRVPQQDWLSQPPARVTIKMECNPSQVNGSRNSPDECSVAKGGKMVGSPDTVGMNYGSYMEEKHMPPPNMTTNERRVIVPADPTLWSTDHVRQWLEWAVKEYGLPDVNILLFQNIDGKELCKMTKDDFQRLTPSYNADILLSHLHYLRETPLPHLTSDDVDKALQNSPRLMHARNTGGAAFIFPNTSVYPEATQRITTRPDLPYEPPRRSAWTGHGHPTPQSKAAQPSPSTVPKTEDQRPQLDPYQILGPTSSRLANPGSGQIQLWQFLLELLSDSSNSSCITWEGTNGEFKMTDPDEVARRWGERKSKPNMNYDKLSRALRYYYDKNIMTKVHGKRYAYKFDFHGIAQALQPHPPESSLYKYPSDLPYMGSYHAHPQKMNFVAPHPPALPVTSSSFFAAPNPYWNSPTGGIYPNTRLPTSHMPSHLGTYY
# Procedure, shortened: as §1
# [5] = target: ELF1 (Homo sapiens, UniProt P32519 1-619); details: protein: recombinant; tags: N-terminal GST; dsDNA, one strand shown
# Procedure, shortened: as §1
# [6] = target: T5, EHF (Homo sapiens, UniProt Q9NZC4 1-300); details: protein: recombinant; tags: N-terminal GST; dsDNA, one strand shown
# T5 sequence: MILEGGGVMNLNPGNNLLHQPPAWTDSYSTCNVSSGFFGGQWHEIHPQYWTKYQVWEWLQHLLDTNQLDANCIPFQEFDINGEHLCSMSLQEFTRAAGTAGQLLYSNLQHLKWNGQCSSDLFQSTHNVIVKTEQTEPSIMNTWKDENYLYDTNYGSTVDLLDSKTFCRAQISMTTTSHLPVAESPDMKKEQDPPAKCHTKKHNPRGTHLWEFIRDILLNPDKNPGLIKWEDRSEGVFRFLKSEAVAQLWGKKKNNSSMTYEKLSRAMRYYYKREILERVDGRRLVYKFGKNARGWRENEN
# Procedure, shortened: as §1
# [7] = target: SPI1 (Homo sapiens, UniProt P17947 1-270); details: protein: recombinant; tags: N-terminal GST; dsDNA, one strand shown
# Procedure, shortened: as §1
# [8] = target: SPIB (Homo sapiens, UniProt Q01892 1-262); details: protein: recombinant; tags: N-terminal GST; dsDNA, one strand shown
# Procedure, shortened: as §1
# [9] = target: T6, ELK3 (Homo sapiens, UniProt P41970 1-407); details: protein: recombinant; tags: N-terminal GST; dsDNA, one strand shown
# T6 sequence: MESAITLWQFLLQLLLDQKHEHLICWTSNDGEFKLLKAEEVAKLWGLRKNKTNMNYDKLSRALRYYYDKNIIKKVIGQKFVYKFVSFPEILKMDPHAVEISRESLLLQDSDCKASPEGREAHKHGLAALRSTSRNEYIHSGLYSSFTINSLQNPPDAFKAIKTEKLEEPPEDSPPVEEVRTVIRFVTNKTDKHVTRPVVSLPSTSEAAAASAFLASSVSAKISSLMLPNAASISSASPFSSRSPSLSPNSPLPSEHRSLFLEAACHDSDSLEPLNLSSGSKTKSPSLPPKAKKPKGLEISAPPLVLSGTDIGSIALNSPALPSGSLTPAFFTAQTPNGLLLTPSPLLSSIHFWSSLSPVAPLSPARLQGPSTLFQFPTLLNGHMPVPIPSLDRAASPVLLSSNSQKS
# Procedure, shortened: as §1
# [10] = target: T7, FEV (Homo sapiens, UniProt Q99581 1-238); details: protein: recombinant; tags: N-terminal GST; dsDNA, one strand shown
# T7 sequence: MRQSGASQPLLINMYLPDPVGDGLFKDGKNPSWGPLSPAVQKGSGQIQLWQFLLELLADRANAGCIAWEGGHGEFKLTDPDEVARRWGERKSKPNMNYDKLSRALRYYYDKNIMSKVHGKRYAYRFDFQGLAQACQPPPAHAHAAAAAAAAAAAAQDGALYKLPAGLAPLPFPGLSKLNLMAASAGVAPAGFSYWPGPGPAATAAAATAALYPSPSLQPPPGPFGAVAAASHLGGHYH
# Procedure, shortened: as §1
# [11] = target: ETV5 (Homo sapiens, UniProt P41161 1-510); details: protein: recombinant; tags: N-terminal GST; dsDNA, one strand shown
# Procedure, shortened: as §1
# [12] = target: HSF1 (Homo sapiens, UniProt Q00613 1-529); details: protein: recombinant; tags: N-terminal GST; chain copies: 3; dsDNA, one strand shown
# Procedure, shortened: as §1
# [13] = target: T8, SPIC (Homo sapiens, UniProt Q8N5J4 1-248); details: protein: recombinant; tags: N-terminal GST; dsDNA, one strand shown
# T8 sequence: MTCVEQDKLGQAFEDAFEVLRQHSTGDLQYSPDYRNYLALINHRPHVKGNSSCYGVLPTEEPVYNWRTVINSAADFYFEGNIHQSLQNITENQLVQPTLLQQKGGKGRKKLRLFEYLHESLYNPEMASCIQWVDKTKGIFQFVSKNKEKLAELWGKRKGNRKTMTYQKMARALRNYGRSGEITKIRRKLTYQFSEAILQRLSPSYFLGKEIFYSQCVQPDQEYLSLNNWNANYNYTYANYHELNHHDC
# Procedure, shortened: as §1
# [14] = target: ELF4 (Homo sapiens, UniProt Q99607 1-663); details: protein: recombinant; tags: N-terminal GST; dsDNA, one strand shown
# Procedure, shortened: as §1
# [15] = target: T9, ELK4 (Homo sapiens, UniProt P28324-2 1-405); details: protein: recombinant; tags: N-terminal GST; dsDNA, one strand shown
# T9 sequence: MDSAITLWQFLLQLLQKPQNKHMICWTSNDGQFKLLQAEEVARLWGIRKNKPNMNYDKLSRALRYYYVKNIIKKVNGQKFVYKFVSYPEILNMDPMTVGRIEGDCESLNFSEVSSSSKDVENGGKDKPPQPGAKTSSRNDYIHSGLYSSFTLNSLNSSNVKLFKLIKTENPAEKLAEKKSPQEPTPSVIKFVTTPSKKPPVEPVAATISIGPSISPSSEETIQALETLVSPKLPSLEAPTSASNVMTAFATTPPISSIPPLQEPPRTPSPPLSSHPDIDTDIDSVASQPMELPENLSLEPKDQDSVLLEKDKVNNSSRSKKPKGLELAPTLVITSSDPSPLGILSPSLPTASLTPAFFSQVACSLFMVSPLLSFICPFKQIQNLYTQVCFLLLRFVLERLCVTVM
# Procedure, shortened: as §1
# [16] = target: T10, ETV2 (Homo sapiens, UniProt O00321 1-342); details: protein: recombinant; tags: N-terminal GST; dsDNA, one strand shown
# T10 sequence: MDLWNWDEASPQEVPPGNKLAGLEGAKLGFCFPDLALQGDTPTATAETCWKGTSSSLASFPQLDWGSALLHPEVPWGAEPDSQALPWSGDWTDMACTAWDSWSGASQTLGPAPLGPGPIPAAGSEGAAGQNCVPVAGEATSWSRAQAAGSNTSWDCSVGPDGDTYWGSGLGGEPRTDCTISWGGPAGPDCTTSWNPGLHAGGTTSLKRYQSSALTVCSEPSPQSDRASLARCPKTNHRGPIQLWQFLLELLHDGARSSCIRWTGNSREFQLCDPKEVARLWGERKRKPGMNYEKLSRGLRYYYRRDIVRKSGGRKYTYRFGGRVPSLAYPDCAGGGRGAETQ
# Procedure, shortened: as §1
# [17] = target: T11, ELF3 (Homo sapiens, UniProt P78545 1-371); details: protein: recombinant; tags: N-terminal GST; dsDNA, one strand shown
# T11 sequence: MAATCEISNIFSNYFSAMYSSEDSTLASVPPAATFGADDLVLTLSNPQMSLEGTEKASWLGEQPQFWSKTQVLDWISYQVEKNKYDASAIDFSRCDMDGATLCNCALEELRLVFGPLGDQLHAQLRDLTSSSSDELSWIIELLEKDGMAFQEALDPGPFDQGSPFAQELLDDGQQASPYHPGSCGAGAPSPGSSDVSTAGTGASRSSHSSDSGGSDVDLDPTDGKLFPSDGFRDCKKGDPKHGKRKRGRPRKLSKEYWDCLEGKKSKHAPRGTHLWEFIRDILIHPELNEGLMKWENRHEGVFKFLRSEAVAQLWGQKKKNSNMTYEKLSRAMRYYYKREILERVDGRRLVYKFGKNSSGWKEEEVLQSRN
# Procedure, shortened: as §1
# [18] = target: CRX (Homo sapiens, UniProt O43186 1-299); details: protein: recombinant; tags: N-terminal GST; dsDNA, one strand shown
# Procedure, shortened: as §1
# [19] = target: ETV1 (Homo sapiens, UniProt P50549 1-477); details: protein: recombinant; tags: N-terminal GST; dsDNA, one strand shown
# Procedure, shortened: as §1
# Chain of ELF1 (P32519 whole entry): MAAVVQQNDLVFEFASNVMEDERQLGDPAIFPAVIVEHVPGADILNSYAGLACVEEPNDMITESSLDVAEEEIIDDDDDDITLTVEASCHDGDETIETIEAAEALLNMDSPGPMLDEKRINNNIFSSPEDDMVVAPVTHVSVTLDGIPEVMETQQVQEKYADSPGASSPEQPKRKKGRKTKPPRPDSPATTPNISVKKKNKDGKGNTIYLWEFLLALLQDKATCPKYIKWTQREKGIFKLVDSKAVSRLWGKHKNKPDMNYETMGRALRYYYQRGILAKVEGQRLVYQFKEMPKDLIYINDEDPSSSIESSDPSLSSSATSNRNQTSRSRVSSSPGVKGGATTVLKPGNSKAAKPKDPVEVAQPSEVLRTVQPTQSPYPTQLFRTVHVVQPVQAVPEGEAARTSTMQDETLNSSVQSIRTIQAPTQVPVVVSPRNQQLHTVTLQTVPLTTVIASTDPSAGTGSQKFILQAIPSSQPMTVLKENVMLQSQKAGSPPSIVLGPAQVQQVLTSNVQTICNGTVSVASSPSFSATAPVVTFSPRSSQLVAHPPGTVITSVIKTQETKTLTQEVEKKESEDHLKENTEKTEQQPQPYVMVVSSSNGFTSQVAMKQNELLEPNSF
# Chain of ELF4 (Q99607 whole entry): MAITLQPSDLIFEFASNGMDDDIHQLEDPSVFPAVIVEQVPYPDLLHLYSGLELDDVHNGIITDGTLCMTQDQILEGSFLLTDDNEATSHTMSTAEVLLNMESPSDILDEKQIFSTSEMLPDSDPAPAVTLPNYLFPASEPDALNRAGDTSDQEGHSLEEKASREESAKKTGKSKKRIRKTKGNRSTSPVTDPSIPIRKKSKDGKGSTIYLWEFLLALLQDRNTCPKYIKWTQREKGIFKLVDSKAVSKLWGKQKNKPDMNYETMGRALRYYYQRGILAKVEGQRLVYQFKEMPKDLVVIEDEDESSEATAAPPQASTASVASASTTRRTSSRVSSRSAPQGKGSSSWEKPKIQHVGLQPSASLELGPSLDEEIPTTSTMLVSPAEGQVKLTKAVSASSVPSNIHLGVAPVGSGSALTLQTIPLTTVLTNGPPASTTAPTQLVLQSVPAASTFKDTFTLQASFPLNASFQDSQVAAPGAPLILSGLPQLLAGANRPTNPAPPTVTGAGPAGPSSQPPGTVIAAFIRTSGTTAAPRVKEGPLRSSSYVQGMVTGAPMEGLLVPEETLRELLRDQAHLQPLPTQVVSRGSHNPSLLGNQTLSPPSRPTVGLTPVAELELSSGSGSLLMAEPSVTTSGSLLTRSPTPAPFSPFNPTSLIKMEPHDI
# Chain of ETV1 (P50549 whole entry): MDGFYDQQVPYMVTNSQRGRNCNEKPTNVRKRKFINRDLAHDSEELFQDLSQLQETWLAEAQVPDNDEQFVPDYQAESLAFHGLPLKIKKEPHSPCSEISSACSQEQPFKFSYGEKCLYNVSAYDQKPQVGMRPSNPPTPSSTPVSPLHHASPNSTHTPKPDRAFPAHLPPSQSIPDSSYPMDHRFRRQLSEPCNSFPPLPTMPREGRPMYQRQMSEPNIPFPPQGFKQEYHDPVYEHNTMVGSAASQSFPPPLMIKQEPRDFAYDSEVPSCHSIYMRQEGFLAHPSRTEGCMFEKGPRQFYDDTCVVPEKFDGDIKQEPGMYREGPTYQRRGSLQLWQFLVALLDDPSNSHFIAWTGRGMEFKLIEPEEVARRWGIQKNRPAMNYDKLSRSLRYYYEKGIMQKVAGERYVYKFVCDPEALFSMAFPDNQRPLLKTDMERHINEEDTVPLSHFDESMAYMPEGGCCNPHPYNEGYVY
# Chain of HSF1 (Q00613 whole entry): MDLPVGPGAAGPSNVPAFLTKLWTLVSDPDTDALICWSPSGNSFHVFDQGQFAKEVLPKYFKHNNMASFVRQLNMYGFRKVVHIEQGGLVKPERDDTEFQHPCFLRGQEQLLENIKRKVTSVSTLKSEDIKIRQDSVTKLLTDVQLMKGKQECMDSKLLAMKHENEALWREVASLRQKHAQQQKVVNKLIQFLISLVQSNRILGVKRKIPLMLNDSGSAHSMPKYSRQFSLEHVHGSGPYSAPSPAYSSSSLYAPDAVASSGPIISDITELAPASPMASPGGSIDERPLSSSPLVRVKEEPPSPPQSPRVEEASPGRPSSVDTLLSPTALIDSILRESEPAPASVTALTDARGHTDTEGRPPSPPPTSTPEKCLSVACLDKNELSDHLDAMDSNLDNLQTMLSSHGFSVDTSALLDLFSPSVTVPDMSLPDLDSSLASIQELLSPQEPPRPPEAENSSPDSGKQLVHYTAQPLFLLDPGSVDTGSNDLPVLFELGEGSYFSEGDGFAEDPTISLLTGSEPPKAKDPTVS
# Chain of SPIB (Q01892 whole entry): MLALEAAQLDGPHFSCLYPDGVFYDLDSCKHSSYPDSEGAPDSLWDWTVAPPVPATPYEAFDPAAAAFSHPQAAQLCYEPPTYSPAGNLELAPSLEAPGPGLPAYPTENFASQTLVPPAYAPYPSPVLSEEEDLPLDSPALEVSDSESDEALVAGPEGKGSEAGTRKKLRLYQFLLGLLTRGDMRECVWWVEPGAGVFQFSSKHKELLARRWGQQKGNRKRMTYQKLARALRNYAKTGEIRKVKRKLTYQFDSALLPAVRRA
# Chain of CRX (O43186 whole entry): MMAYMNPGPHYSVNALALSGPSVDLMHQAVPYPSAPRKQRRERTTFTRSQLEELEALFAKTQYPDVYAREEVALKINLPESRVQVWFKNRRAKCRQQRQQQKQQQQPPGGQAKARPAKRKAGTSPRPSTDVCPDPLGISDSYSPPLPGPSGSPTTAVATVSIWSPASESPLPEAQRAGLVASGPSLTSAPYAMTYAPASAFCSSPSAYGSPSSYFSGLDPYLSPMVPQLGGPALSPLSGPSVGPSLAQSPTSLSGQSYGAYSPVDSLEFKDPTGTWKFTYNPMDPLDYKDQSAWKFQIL
# Chain of ETV5 (P41161 whole entry): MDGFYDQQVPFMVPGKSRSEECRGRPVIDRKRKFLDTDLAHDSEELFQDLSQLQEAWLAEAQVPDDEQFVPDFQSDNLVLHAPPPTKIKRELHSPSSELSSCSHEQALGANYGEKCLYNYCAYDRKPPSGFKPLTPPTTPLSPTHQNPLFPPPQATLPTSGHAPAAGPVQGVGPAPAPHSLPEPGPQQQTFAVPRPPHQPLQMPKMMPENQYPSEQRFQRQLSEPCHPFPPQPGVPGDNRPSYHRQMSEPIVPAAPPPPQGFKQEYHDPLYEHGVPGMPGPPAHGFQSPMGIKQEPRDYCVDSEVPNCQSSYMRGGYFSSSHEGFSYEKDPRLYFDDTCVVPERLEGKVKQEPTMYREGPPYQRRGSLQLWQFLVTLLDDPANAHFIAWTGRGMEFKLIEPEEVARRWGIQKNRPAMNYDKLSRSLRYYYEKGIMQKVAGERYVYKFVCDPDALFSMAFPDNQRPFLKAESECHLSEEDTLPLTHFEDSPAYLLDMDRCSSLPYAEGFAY
sequence,measurement,setting,value
TCAACT,binding signal,[1],"1.31 fold enrichment (6-mer frequency, TF over GST control)"
same,binding signal,[2],"1.31 fold enrichment (6-mer frequency, TF over GST control)"
same,binding signal,[3],"1.34 fold enrichment (6-mer frequency, TF over GST control)"
same,binding signal,[4],"1.31 fold enrichment (6-mer frequency, TF over GST control)"
same,binding signal,[5],"1.31 fold enrichment (6-mer frequency, TF over GST control)"
same,binding signal,[6],"1.35 fold enrichment (6-mer frequency, TF over GST control)"
same,binding signal,[7],"1.36 fold enrichment (6-mer frequency, TF over GST control)"
same,binding signal,[8],"1.3 fold enrichment (6-mer frequency, TF over GST control)"
same,binding signal,[9],"1.22 fold enrichment (6-mer frequency, TF over GST control)"
same,binding signal,[10],"1.36 fold enrichment (6-mer frequency, TF over GST control)"
same,binding signal,[11],"1.26 fold enrichment (6-mer frequency, TF over GST control)"
same,binding signal,[12],"1.2 fold enrichment (6-mer frequency, TF over GST control)"
same,binding signal,[13],"1.32 fold enrichment (6-mer frequency, TF over GST control)"
same,binding signal,[14],"1.27 fold enrichment (6-mer frequency, TF over GST control)"
same,binding signal,[15],"1.36 fold enrichment (6-mer frequency, TF over GST control)"
same,binding signal,[16],"1.41 fold enrichment (6-mer frequency, TF over GST control)"
same,binding signal,[17],"1.37 fold enrichment (6-mer frequency, TF over GST control)"
same,binding signal,[18],"1.34 fold enrichment (6-mer frequency, TF over GST control)"
same,binding signal,[19],"1.26 fold enrichment (6-mer frequency, TF over GST control)"
